Hits are enriched below; roughly 5.7% of the tested compounds scored in any of these assays.
DAX1 inh-1: blocks DAX1 repression of SF-1 activated StAR promoter; HEK293T StAR-luciferase reporter, SF-1/DAX-1 repression relief; inhibition, % at 6.8 µM; hit rate 1.1% among 370,000;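 active means inhibition above the mean over all tested compounds plus 3 SD, cut at about 3.6% in these data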;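 further: 0% = DAX-1 cells with DMSO and 100% = cells lacking DAX-1 with DMSO; higher inhibition means more luminescence from relief of DAX-1 repression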
hgDAF-12 ag: activates the H. glycines DAF-12 receptor ligand-binding domain. HEK293 GAL4-hgDAF12 UAS-luciferase reporter, agonist luminescence; normalized to butyrate control. activation, % at 6.8 µM. hit rate 1.8% among 370,000;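 active means activation above a cutoff set at the mean of all screened compounds plus 3 SD, cut at about 10% in these data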;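 further: 0% = DMSO wells and 100% = sodium butyrate wells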
AHR activator: activates the human aryl hydrocarbon receptor; P35869; AHR-responsive luciferase reporter cells, luminescence; activation, % at 5 µM; hit rate 2.5% among 320,000; AID 2796; in the data active means activation above about 47%;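 further: 0% = vehicle wells and 100% = reference agonist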
Target sequence (P35869 whole entry, looked up): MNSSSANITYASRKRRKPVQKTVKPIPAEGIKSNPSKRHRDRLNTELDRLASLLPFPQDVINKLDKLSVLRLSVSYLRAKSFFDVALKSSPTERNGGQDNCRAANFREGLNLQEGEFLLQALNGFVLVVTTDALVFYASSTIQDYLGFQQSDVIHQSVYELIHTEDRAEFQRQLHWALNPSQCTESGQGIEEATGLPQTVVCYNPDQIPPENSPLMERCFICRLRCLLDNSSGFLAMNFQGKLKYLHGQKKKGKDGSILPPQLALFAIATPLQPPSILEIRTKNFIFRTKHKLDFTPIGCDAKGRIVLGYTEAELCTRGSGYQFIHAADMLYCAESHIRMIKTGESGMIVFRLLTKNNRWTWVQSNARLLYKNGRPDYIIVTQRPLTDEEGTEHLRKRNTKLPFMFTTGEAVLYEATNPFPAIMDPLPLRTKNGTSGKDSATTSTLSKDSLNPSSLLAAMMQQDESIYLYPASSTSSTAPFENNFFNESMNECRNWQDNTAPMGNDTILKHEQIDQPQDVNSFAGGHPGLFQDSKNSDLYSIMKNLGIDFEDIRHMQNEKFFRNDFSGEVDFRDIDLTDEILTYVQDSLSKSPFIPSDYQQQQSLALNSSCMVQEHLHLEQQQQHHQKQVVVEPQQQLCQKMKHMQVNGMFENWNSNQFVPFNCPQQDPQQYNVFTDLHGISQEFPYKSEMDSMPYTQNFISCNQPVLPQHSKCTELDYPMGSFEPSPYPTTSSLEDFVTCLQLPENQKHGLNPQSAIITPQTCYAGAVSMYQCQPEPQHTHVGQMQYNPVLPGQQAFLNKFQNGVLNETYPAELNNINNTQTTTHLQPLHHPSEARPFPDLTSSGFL
hcDAF-12 act: H. contortus DAF-12 activation, primary screen; HEK293 hcDAF-12 lit1-tk-luc reporter, luminescence; 0% DMSO, 100% Δ7-dafachronic acid; hit rate 1.4% among 370,000; activation, % at 6.8 µM; AID 652067;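 active means activation above the mean of all tested compounds plus 3 SD, cut at about 5.5% in these data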;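 further: 100% = response to 3 µM Δ7-dafachronic acid high control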
DAX1 inh-2: NR0B1 (DAX1) inhibition. P51843. HEK293 Gal4-DAX1 luciferase reporter, luminescence. hit rate 0.99% among 340,000. inhibition, % at 6.75 µM;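 active means inhibition above the mean over all tested compounds plus 3 SD, cut at about 4.2% in these data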;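 further: 0% = DAX1-transfected cells with DMSO and 100% = empty-vector control cells with DMSO; inhibition shows as a rise in luminescence from relieved DAX1 repression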
ssDAF-12 act: activates DAF-12 receptor from parasite S. stercoralis. activation, % at 6.8 µM. HEK293 ssDAF-12/GRIP1 lit1-tk-luc reporter, luminescence; % of 3 µM dafachronic acid response. hit rate 1% among 370,000. AID 652126;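 active means activation above the mean over all tested compounds plus 3 SD, cut at about 0.9% in these data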;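 further: 0% = DMSO-only wells and 100% = 3 µM delta7-dafachronic acid wells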
DAX1 conf: confirmation of human DAX1 (NR0B1) inhibitors; AID 652134; HEK293T StAR-promoter luciferase reporter, SF-1/DAX-1 repression; shares compounds with DAX1 inh-1; hit rate 87% among 2,400; inhibition, % at 6.8 µM;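 active means inhibition above the average of every tested compound plus 3 SD, cut at about 3.8% in these data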;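 further: 0% = DAX-1 cells with DMSO and 100% = no DAX-1 control cells with DMSO; active compounds raise luminescence by relieving repression of the StAR reporter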
SF1 AF2mut Luc: nonselective inhibitor or artifact in SF-1 mutant DAX1 counter-screen; shares compounds with DAX1 inh-1; HEK293 StAR-luciferase, SF-1 AF2 mutant, luminescence; inhibition, % at 6.8 µM; hit rate 78% among 2,400; AID 652136;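 active means inhibition above the mean of all tested compounds plus 3 SD, cut at about 3% in these data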;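 further: 0% = DAX-1 transfected cells with DMSO and 100% = cells without DAX-1 with DMSO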
LXR ag: LXR-beta agonism as hcDAF-12 counter-screen; 3,400 tested, under 10 active; shares compounds with hcDAF-12 act; activation, % at 6.8 µM; HEK293 Gal4-LXR tk-luc reporter, luminescence, 24 h; normalized: DMSO 0%, positive control 100%;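 active means mean percent activation of the reporter above a cutoff set as the average over tested compounds plus their standard deviation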
hcDAF12 ag: hcDAF-12 agonism, confirmation assay | AID 743032 | hit rate 61% among 3,400 | shares compounds with hcDAF-12 act | activation, % at 6.8 µM | HEK293 hcDAF-12 lit1-tk-luc reporter, luminescence; % of Δ7-dafachronic acid response;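 active means mean activation across triplicate tests above the threshold derived from the earlier primary screen, cut at about 5.5% in these data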;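 further: 0% = DMSO only wells and 100% = 3 µM Δ7-dafachronic acid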
Numbers without * were called inactive; nt = not tested or not shown.

SMILES	DAX1 inh-1	hgDAF-12 ag	AHR activator	hcDAF-12 act	DAX1 inh-2	ssDAF-12 act	DAX1 conf	SF1 AF2mut Luc	LXR ag	hcDAF12 ag
Cc1cc(N/C=C/C(=O)c2cccs2)ccc1F	5.2*	24*	31	10*	6.5*	2.1*	17*	9.5*	2	16*
CCOc1ncccc1C(=O)NCC(c1ccccc1)N(C)C (stereo not given)	5.1*	-1	9	4	1	0	8.1*	4.0*	nt	nt
COc1ccc(CNC(=O)COC(=O)CO/N=C(\C)c2ccc3c(c2)OCO3)cc1	-1	3	-3	2	0	-1	nt	nt	nt	nt
COCC1CCN(C(=O)c2cc(COc3ccc(OC)c4ccccc34)on2)C1 (stereo not given)	5.6*	11*	45	8.1*	2	1	5.4*	5.1*	1	7.7*
Cc1cccc(NC(=O)/C=C/c2ccc(Cl)cc2)n1	4.6*	12*	-7	4	1	0	8.7*	5.0*	nt	nt
Cc1ccc(SCc2cn3c(C)csc3n2)cc1	5.2*	12*	33	8.0*	0	1	17*	7.0*	2	7.8*
COc1ccc(C(=O)Nc2nnc(-c3ccco3)s2)cc1	6.9*	9	-6	7.7*	-2	1.1*	9.0*	1	1	7.2*
O=C(Cc1nc2ccccc2[nH]c1=O)c1ccccc1	2	11*	nt	8.1*	1	1.2*	nt	nt	2	9.9*
N#Cc1ccccc1S(=O)(=O)N1CCC(C(=O)NCc2ccccc2CN2CCCC2)CC1	5.4*	0	-1	-1	0	-1	2	-1	nt	nt
COc1ccc(/C=N\n2nnc3ccccc32)cc1	4.2*	8	13	9.1*	-4	0.9*	nt	nt	1	7.7*
O=C(COc1ccc(S(=O)(=O)N2CCOCC2)cc1)Nc1ccc(Cl)c(C(F)(F)F)c1	-1	-1	1	-4	-1	-2	nt	nt	nt	nt
CC(C)COC(=O)N(C)C[C@H]1OCc2cn(nn2)CCCC(=O)N([C@H](C)CO)C[C@@H]1C	1	-1	nt	0	0	-1	nt	nt	nt	nt
COc1ccc(/C=N/Nc2nnc(C)n2N)cc1OC	-5	-7	7	-2	-2	-1	nt	nt	nt	nt
O=C(O)c1cccc(NC(=O)C23CC4CC(C2)CC(n2cnc(Cl)n2)(C4)C3)c1	0	-1	1	-2	1	-1	nt	nt	nt	nt
Clc1ccc(OCc2nc(-c3ccccn3)no2)c(Br)c1	6.7*	6	-2	6.8*	-1	0	18*	8.1*	2	10*
CCc1ccc(NC(=O)c2noc3c2CCC3)cc1	5.7*	12*	12	9.3*	-2	1.4*	21*	7.9*	2	14*
O=c1[nH][nH]c(C(F)(F)F)c1C=Nc1ccccc1	-1	0	0	-2	-1	-1	nt	nt	nt	nt
Cc1cccc(C(=O)NNC(=O)c2ccccc2)c1	1	2	1	0	0	-1	nt	nt	nt	nt
COc1ccc(/C(C)=N/Nc2nncc3ccccc23)cc1	3	10	10	4	0	1	nt	nt	nt	nt
NC(=O)CSc1nnc(-c2ccccn2)n1Cc1ccco1	0	1	1	1	2	-1	nt	nt	nt	nt
COc1ccc2oc(C(=O)Nc3ccccn3)c(C)c2c1	13*	21*	72*	18*	0	1.1*	12*	6.1*	2	18*
COc1ccc(Cl)c2c1[nH]c1nc(SCc3ccccn3)nnc12	11*	15*	59*	8.6*	2	1.6*	10*	3	1	6.1*
Cc1ccc(-n2cc(CN(C)Cc3ncc[nH]3)c(-c3cccc(C)c3)n2)cc1	-1	0	12	-3	-1	-2	nt	nt	nt	nt
Cc1ccc(N=C/C(C(=O)C(F)(F)F)=C(\O)c2ccco2)cc1Cl	5.2*	16*	33	18*	2	1.4*	16*	8.7*	1	10*
Cc1ccc(Cc2c(-c3ccc(C#N)cc3)nc3ccc(Br)cn23)cc1	1	5	nt	-1	-1	-1	nt	nt	nt	nt
SMILES	DAX1 inh-1	hgDAF-12 ag	AHR activator	hcDAF-12 act	DAX1 inh-2	ssDAF-12 act	DAX1 conf	SF1 AF2mut Luc	LXR ag	hcDAF12 ag
CC(=O)Nc1ccc(NC(=O)CSc2nnc(NC(=O)c3cccc(F)c3)s2)cc1	7.5*	9	12	12*	-1	1.1*	4.6*	4.6*	0	4
Cc1cccc(N2CCN(S(=O)(=O)c3ccc4c(c3)CCCN4C(=O)C3CCC3)CC2C)c1 (stereo not given)	-2	1	-1	-2	-1	-1	nt	nt	nt	nt
C/C(=N\Nc1ccc(C(=O)O)cc1)c1ccc(Br)cc1	5.1*	19*	-5	12*	-3	1	16*	5.3*	2	14*
c1ccc(Nc2nnc(-c3ccc4c(c3)OCO4)o2)cc1	5.1*	9	nt	7.7*	nt	1.2*	6.6*	1	1	3
COC(=O)c1ccc(C(=S)NCC2(N(C)C)CCCCC2)cc1	1	3	0	2	1	-1	nt	nt	nt	nt
CN(C)c1ccc(/C=C/c2ccc3ccccc3[n+]2C)cc1	-4	-18	-5	-9	-4	-4	nt	nt	nt	nt
Cc1onc(-c2ccccc2)c1C(=O)Nc1ccccc1NC(=O)c1c(-c2ccccc2)noc1C	0	0	-1	4	1	-1	nt	nt	nt	nt
Cc1csc(NC(=O)c2cncc(Br)c2)n1	5.2*	11*	0	6.8*	0	0	13*	7.8*	1	4
COC(=O)c1cc(NS(=O)(=O)c2ccc(NC(C)=O)cc2)ccc1Cl	0	-1	-3	-1	-1	-1	nt	nt	nt	nt
O=C(Nc1ccc(Cl)cc1[N+](=O)[O-])c1ccc2c(c1)OCCO2	4.7*	6	-4	2	0	-1	10*	4.2*	nt	nt
CNc1ccc(C=C2C=Cc3ccccc32)cc1	7.3*	15*	nt	9.1*	4.7*	1	17*	7.2*	2	11*
